# Values without a mark were called inactive.
# Columns and labels:
# Assay in all cases: log2 ratio of Biotin-Ahx-Ub-VS probe labelling (fragment/DMSO); higher = less target engagement (more negative = stronger competition), active = hit call of the paper (q ≤ 0.05, log2 ratio ≤ -1)
# Conditions in all cases: compound concentration: 200 uM; treatment time: 3 h
# OTUD6B = biological target: T1, OTUD6B (UniProt Q8N6M0)
# T1 sequence (whole entry): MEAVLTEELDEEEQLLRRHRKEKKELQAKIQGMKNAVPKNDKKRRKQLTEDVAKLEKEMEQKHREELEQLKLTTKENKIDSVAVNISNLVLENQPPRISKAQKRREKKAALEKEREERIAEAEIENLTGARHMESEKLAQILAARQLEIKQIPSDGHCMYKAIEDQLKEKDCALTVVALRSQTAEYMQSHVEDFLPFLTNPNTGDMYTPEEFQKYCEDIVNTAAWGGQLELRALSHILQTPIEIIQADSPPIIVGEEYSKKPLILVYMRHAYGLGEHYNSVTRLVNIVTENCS
# Procedure, shortened: (§1)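 Average log2 ratios of fragment over vehicle were obtained by unpaired t-test from global-median-normalised Spectronaut label-free quantities. Proteins with ≥2 unique peptides were included. HEK293T lysate (495 µg per sample) was treated in triplicate with fragment at 200 µM or vehicle for 3 h, then with Biotin-Ahx-Ub-VS at 0.5 µM final for 1 h, and labelled DUBs were NeutrAvidin-enriched and run by diaPASEF LC-MS/MS.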
# OTUD7B = biological target: T2, OTUD7B (UniProt Q6GQQ9)
# T2 sequence (whole entry): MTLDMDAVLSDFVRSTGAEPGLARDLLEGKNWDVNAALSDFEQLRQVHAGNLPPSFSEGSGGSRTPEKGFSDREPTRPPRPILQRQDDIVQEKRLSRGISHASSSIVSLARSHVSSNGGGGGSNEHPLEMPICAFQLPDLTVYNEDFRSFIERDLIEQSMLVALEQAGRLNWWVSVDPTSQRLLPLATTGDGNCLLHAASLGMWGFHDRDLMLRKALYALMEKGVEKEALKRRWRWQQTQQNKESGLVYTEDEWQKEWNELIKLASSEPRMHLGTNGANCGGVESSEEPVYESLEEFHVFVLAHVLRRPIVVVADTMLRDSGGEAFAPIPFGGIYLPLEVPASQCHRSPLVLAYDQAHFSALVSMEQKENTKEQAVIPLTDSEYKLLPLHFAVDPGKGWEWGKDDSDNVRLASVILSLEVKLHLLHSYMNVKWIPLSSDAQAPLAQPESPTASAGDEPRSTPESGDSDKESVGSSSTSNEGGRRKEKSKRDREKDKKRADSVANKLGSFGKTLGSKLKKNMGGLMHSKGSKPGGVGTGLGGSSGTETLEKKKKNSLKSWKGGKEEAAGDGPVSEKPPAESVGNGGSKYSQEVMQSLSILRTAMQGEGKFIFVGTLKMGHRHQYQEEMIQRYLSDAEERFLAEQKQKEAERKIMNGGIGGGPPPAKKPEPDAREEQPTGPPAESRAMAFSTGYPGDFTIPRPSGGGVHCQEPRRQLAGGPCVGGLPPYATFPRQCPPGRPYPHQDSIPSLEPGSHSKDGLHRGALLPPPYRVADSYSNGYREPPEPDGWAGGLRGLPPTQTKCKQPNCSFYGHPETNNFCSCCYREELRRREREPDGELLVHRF
# Procedure, shortened: as §1
# PRPF8 = PRPF8 (UniProt Q6P2Q9)
# Procedure, shortened: as §1
# PSMD7 = biological target: T3, PSMD7 (UniProt P51665)
# T3 sequence (whole entry): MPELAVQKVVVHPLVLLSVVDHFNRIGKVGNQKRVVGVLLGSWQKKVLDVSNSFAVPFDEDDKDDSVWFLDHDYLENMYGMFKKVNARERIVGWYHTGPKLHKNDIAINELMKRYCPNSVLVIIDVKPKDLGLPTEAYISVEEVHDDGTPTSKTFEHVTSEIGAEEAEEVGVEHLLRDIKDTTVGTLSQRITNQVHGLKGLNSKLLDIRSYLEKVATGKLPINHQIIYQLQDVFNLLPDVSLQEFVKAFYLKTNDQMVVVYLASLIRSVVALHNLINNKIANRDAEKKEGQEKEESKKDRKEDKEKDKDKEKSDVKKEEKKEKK
# Procedure, shortened: as §1
# UCHL1 = UCHL1 (UniProt P09936)
# Procedure, shortened: as §1
# UCHL3 = biological target: T4, UCHL3 (UniProt P15374)
# T4 sequence (whole entry): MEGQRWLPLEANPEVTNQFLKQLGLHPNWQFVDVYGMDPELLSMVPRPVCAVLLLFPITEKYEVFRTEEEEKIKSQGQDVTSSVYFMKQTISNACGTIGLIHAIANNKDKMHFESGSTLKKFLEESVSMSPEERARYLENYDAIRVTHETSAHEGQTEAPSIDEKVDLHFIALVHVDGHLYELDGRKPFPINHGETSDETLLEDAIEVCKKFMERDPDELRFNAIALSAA
# Procedure, shortened: as §1
# UCHL5 = biological target: T5, UCHL5 (UniProt Q9Y5K5)
# T5 sequence (whole entry): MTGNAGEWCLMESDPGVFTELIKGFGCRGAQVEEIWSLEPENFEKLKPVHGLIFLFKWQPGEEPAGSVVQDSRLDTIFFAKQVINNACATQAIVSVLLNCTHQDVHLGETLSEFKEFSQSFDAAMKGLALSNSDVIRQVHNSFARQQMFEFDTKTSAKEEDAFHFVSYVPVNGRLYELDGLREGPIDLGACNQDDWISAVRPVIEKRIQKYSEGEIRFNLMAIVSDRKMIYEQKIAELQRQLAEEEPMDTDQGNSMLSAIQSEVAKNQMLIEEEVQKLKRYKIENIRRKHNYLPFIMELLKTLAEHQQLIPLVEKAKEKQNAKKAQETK
# Procedure, shortened: as §1
# USP10 = USP10 (UniProt Q14694)
# Procedure, shortened: as §1
# USP15 = biological target: T6, USP15 (UniProt Q9Y4E8)
# T6 sequence (whole entry): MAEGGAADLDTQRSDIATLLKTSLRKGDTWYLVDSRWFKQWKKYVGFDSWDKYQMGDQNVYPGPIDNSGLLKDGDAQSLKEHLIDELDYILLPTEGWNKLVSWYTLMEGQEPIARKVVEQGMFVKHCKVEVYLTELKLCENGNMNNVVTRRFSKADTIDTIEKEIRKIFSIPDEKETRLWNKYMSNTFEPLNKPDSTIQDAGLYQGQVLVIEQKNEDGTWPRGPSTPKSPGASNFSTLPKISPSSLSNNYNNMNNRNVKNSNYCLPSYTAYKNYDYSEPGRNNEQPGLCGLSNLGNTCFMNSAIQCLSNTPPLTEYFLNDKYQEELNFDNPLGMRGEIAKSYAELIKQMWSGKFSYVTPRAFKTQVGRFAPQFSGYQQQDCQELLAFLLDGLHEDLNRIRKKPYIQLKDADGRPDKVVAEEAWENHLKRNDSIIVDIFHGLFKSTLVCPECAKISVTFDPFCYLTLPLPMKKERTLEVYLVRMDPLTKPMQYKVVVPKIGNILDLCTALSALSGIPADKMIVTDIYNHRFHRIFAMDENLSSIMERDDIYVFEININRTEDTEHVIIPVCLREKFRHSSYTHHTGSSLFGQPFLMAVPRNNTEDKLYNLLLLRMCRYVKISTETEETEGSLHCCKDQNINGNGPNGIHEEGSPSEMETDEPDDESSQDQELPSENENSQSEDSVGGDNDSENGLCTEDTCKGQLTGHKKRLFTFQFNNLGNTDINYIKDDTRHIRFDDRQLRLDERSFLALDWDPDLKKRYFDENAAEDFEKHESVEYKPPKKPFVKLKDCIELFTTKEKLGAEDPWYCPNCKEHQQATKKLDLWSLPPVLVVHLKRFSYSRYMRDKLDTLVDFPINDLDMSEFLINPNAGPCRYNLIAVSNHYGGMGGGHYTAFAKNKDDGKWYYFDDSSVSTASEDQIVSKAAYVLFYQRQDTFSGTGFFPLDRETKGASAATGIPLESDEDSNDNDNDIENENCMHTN
# Procedure, shortened: as §1
# USP16 = USP16 (UniProt Q9Y5T5)
# Procedure, shortened: as §1
# Sequence of USP16 (Q9Y5T5 whole entry, looked up): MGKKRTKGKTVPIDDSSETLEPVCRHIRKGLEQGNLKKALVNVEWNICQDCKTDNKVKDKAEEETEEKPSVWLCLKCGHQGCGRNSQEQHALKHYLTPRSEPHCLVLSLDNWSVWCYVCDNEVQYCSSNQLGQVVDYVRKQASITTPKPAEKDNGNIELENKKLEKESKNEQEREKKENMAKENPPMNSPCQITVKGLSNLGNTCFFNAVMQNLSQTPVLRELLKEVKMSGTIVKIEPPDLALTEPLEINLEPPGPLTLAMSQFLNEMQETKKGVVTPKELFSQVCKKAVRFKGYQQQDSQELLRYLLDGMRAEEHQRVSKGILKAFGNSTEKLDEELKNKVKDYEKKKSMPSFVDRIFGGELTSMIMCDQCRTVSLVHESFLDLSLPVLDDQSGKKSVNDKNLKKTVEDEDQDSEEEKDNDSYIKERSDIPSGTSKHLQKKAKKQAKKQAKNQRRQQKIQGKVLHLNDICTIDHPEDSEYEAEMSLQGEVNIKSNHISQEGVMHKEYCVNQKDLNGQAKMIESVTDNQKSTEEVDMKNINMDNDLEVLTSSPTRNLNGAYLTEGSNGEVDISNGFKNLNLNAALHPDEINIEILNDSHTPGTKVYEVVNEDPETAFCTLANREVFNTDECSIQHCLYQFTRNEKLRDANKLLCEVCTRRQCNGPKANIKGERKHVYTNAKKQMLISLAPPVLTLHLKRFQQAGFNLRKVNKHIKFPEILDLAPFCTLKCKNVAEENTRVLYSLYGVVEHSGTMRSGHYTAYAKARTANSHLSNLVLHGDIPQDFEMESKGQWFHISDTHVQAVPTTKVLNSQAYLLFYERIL
# Sequence of UCHL1 (P09936 whole entry, looked up): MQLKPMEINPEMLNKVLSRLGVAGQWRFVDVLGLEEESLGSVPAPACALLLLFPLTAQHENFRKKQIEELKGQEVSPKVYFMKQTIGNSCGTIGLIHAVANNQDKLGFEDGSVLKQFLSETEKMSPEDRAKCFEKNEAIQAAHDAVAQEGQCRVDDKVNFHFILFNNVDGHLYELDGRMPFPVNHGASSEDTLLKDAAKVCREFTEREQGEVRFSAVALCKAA
# Sequence of USP10 (Q14694 whole entry): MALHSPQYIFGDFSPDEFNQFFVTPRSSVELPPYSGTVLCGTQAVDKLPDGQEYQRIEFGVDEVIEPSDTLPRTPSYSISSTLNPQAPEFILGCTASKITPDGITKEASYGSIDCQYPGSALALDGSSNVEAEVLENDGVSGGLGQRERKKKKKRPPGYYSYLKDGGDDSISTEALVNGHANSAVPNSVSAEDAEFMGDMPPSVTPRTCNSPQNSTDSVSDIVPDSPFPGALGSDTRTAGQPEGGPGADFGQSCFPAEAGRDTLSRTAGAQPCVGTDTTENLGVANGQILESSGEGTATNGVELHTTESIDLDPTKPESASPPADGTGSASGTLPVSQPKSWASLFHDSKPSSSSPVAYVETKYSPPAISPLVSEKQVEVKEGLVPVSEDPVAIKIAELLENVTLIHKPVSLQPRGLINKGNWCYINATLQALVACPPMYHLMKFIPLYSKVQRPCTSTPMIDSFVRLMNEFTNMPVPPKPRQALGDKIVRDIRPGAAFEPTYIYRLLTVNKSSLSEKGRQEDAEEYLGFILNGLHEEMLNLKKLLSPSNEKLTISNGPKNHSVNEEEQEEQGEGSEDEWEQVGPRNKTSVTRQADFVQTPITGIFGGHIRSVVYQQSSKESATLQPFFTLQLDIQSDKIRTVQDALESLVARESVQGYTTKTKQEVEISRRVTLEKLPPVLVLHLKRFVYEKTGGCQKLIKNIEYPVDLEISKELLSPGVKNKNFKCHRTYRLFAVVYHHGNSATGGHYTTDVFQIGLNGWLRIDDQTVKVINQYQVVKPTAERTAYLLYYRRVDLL
smiles,measurement,setting,value
COc1ccc(C2CCCN2C(=O)CCl)c(OC)c1 (stereo not given),log2 ratio of Biotin-Ahx-Ub-VS probe labelling,OTUD6B,-0.302
same,log2 ratio of Biotin-Ahx-Ub-VS probe labelling,OTUD7B,-0.122
same,log2 ratio of Biotin-Ahx-Ub-VS probe labelling,PRPF8,0.164
same,log2 ratio of Biotin-Ahx-Ub-VS probe labelling,PSMD7,-0.138
same,log2 ratio of Biotin-Ahx-Ub-VS probe labelling,UCHL1,-1.67 (active)
same,log2 ratio of Biotin-Ahx-Ub-VS probe labelling,UCHL3,-1.75 (active)
same,log2 ratio of Biotin-Ahx-Ub-VS probe labelling,UCHL5,-0.34
same,log2 ratio of Biotin-Ahx-Ub-VS probe labelling,USP10,-0.166
same,log2 ratio of Biotin-Ahx-Ub-VS probe labelling,USP15,-0.424
same,log2 ratio of Biotin-Ahx-Ub-VS probe labelling,USP16,-0.285
